Assay results taken from article PMC5540273 (PLoS ONE, 2017).

What was measured:
Details in all cases: concentration: 1 μM, replicates: in singlicate; n = 1
BIKE = tested on: T1, BIKE
T1 construct: gene BMP2K

BLK = tested on: BLK
BMPR1A = tested on: BMPR1A
BMPR1B = tested on: BMPR1B
BMPR2 = tested on: BMPR2
BMX = tested on: BMX
BRAF = tested on: BRAF
BRK = tested on: T2, BRK
T2 construct: gene PTK6

BRSK1 = tested on: BRSK1
BRSK2 = tested on: BRSK2
BTK = tested on: BTK
BUB1 = tested on: BUB1
CAMK1B = tested on: CAMK1B
CAMK1D = tested on: CAMK1D
CAMK1G = tested on: CAMK1G
CAMK1 = tested on: CAMK1
CAMK2A = tested on: CAMK2A
CAMK2B = tested on: CAMK2B
CAMK2D = tested on: CAMK2D
CAMK2G = tested on: CAMK2G
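Further: KINOMEscan kinase panel screen.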

SMILES	%Inh (BIKE)	%Inh (BLK)	%Inh (BMPR1A)	%Inh (BMPR1B)	%Inh (BMPR2)	%Inh (BMX)	%Inh (BRAF)	%Inh (BRK)	%Inh (BRSK1)	%Inh (BRSK2)	%Inh (BTK)	%Inh (BUB1)	%Inh (CAMK1B)	%Inh (CAMK1D)	%Inh (CAMK1G)	%Inh (CAMK1)	%Inh (CAMK2A)	%Inh (CAMK2B)	%Inh (CAMK2D)	%Inh (CAMK2G)
COC(=O)c1cccc(NC(=O)NC2CCN(c3ccnc(Nc4ccc(F)cc4)n3)C2)c1 (stereo not shown) [GSK1379725]	20%	26%	0%	0%	0%	0%	0%	8%	0%	0%	0%	0%	16%	0%	0%	0%	0%	0%	0%	0%
CNc1cc(-c2ccc3c(N)n[nH]c3c2)nc(N)n1 [GSK2224810]	74%	0%	16%	78%	5%	15%	0%	6%	2%	0%	0%	53%	8%	23%	0%	24%	0%	13%	7%	21%
COc1cccc(NC(=O)Nc2ccc(C)c(-c3ccc(C(=O)Nc4ccncc4)cc3)c2)c1 [GSK1398474]	26%	40%	0%	0%	0%	18%	30%	0%	12%	96.2%	0%	0%	0%	25%	0%	21%	0%	2%	11%	22%
COc1ccc(-c2coc3ccc(-c4nnc(C)o4)cc23)cc1	0%	3%	18%	0%	0%	0%	0%	0%	0%	100%	0%	0%	0%	13%	5%	0%	0%	0%	5%	0%
Nc1cccc(-c2ccc3c(N)n[nH]c3c2)n1 [GSK2192730]	74%	0%	2%	16%	0%	1%	0%	0%	55%	37%	0%	0%	0%	30%	9%	29%	0%	0%	20%	31%
Cn1cncc1-c1cc2c(Nc3ccc(OCc4ccccc4)cc3)ncnc2cn1 [GW281179]	4%	27%	13%	0%	8%	1%	0%	19%	0%	2%	0%	34%	25%	14%	0%	20%	0%	0%	12%	36%
CCn1c(-c2ccccc2)nc2cnccc21 [SB-733416]	28%	0%	0%	0%	10%	0%	49%	27%	0%	1%	0%	2%	44%	8%	0%	0%	0%	0%	0%	0%
COc1cccc(C2=C(Nc3cc(Cl)c(O)c(Cl)c3)C(=O)NC2=O)c1 [SB-390767]	21%	0%	0%	0%	1%	13%	0%	18%	7%	0%	0%	2%	0%	16%	0%	4%	0%	0%	0%	0%
O=C(Nc1n[nH]c2nc(-c3cccs3)c(Br)cc12)C1CC1 [SB-735297]	26%	0%	0%	0%	26%	9%	0%	0%	66%	53%	0%	0%	0%	0%	0%	0%	100%	100%	10%	11%
O=C(Nc1n[nH]c2nc(-c3cccs3)c(Br)cc12)C1CCCC1 [SB-743341]	12%	0%	28%	19%	46%	14%	7%	12%	63%	66%	26%	0%	0%	16%	0%	18%	9%	12%	2%	0%
Fc1ccc(-c2nc[nH]c2-c2ccncc2)cc1 [SB-217360]	0%	25%	0%	0%	22%	0%	50%	0%	0%	0%	0%	84%	0%	10%	0%	0%	0%	0%	0%	0%
Cc1c(Cn2c3ccccc3n3c(=O)cc(N4CCOCC4)nc23)cccc1C(F)(F)F [GSK2306394]	7%	34%	0%	0%	0%	0%	8%	3%	0%	0%	0%	3%	13%	20%	0%	5%	0%	0%	9%	7%
COc1cc2ncnc(Nc3cccc(Br)c3)c2cc1OC.Cl [GI230329]	19%	79%	0%	0%	0%	10%	0%	10%	20%	14%	30%	96.5%	0%	18%	0%	23%	0%	0%	0%	32%
Cc1ccccc1Cn1ccn2c(=O)cc(N3CCOCC3)nc12 [GSK2269905]	16%	10%	0%	0%	0%	3%	0%	22%	0%	98.6%	0%	0%	0%	0%	3%	2%	0%	0%	20%	47%
COC(=O)c1cccc(NC(=O)NC2CCN(c3ccnc(Nc4ccc(OC)cc4)n3)C2)c1 (stereo not shown) [GSK1379746]	6%	0%	9%	0%	26%	3%	7%	28%	0%	0%	2%	75%	4%	3%	0%	0%	100%	100%	0%	0%
Nc1nccc(-c2c(-c3ccc(F)cc3)ncn2C2CCN(Cc3ccccc3)CC2)n1 [SB-219980]	0%	0%	0%	2%	0%	0%	0%	0%	0%	0%	0%	38%	56%	0%	0%	12%	0%	0%	0%	0%

SMILES	%Inh (BIKE)	%Inh (BLK)	%Inh (BMPR1A)	%Inh (BMPR1B)	%Inh (BMPR2)	%Inh (BMX)	%Inh (BRAF)	%Inh (BRK)	%Inh (BRSK1)	%Inh (BRSK2)	%Inh (BTK)	%Inh (BUB1)	%Inh (CAMK1B)	%Inh (CAMK1D)	%Inh (CAMK1G)	%Inh (CAMK1)	%Inh (CAMK2A)	%Inh (CAMK2B)	%Inh (CAMK2D)	%Inh (CAMK2G)
O=c1cc(N2CCOCC2)nc2n(Cc3cccc(Cl)c3Cl)c3ccccc3n12 [GSK2299009]	38%	50%	2%	0%	0%	1%	0%	17%	8%	22%	0%	0%	34%	36%	13%	43%	0%	0%	21%	33%
Cc1ccc(NC(=O)Nc2ccc(Cl)cc2)cc1-c1ccc(C(=O)Nc2ccncc2)cc1 [GSK1398472]	18%	21%	0%	0%	0%	15%	43%	30%	0%	0%	0%	43%	34%	13%	0%	10%	0%	0%	0%	13%
FC(F)(F)c1ccccc1-c1cc(-c2c[nH]nc2-c2ccccn2)ccn1 [GW679396]	24%	1%	13%	0%	7%	0%	0%	20%	0%	0%	0%	0%	29%	12%	8%	21%	0%	0%	9%	29%
O=C1NC(=O)C(c2ccc(Cl)cc2)=C1Nc1ccc(O)cc1 [SB-340867]	4%	0%	0%	0%	0%	21%	0%	0%	0%	0%	0%	0%	0%	99.8%	0%	100%	0%	0%	0%	6%
Cc1cccc2c(-c3ccncn3)c(-c3ccc(F)cc3)nn12 [GW515532]	10%	33%	0%	0%	0%	0%	22%	0%	6%	10%	0%	65%	9%	0%	0%	5%	0%	0%	0%	0%
COc1ccc(Nc2nccc(NCCNC(=O)Nc3cc(C)ccc3C)n2)cc1 [GSK1379899]	28%	36%	0%	0%	0%	0%	4%	0%	4%	7%	0%	0%	4%	0%	0%	3%	0%	0%	0%	0%
Cn1cnc2c(N)ncnc21 [SKF-97623]	0%	0%	0%	0%	0%	0%	0%	0%	24%	0%	0%	22%	41%	0%	0%	0%	0%	0%	0%	0%
Cc1nccc(-c2c(-c3ccc(F)cc3)ncn2CCCN2CCOCC2)n1.Cl [SB-282975]	15%	12%	26%	8%	41%	31%	10%	13%	0%	17%	6%	0%	0%	0%	0%	0%	0%	0%	7%	0%
CCCCc1nn2ncccc2c1-c1ccnc(NC2CC2)n1 [GW684374]	23%	0%	0%	0%	0%	4%	7%	0%	0%	0%	0%	91.3%	12%	5%	9%	9%	0%	0%	12%	7%
Cl.Cl.Cl.N#Cc1ccc(CCNc2nccc(-c3cccc(CN4CCNCC4)c3)n2)cc1 [GSK2137462]	25%	0%	0%	0%	0%	12%	0%	8%	0%	2%	0%	0%	0%	29%	24%	31%	11%	3%	28%	27%
Fc1ccc(-c2nc3n(c2-c2ccncc2)CCS3)cc1 [GI98581]	32%	45%	0%	0%	0%	12%	0%	13%	0%	0%	0%	53%	31%	1%	0%	0%	0%	0%	3%	14%
COc1ccc(CSc2nnc(-c3ccc4c(c3)CCO4)o2)cc1	0%	0%	0%	0%	0%	0%	0%	0%	0%	0%	0%	0%	0%	0%	9%	0%	0%	0%	0%	0%
COc1ccc(Nc2nccc(-c3ccc(NC(=O)c4cc5cc(F)ccc5[nH]4)cc3)n2)cc1 [GSK1229496]	33%	0%	0%	0%	21%	16%	0%	16%	0%	0%	0%	29%	26%	0%	6%	0%	0%	0%	3%	34%
NS(=O)(=O)c1cccc(N/C=C2\C(=O)Nc3ccc(S(=O)(=O)Cc4c(Cl)cccc4Cl)cc32)c1 [GSK398099]	0%	0%	0%	0%	8%	0%	0%	2%	0%	0%	0%	34%	23%	17%	26%	27%	0%	0%	26%	16%
CSc1ccc(-c2nc3n(c2-c2ccncc2)CCC3)cc1 [SKF-105561]	16%	4%	0%	6%	1%	0%	7%	1%	0%	0%	0%	90%	0%	15%	0%	0%	0%	0%	0%	0%
CS(=O)(=O)Cc1ccc(Nc2nccc(-c3c(-c4cccc(NC(=O)C5CCCCC5)c4)nn4ncccc34)n2)cc1 [GSK350559]	1%	0%	0%	19%	24%	37%	20%	2%	0%	0%	0%	98.7%	0%	0%	0%	0%	15%	8%	0%	0%
